# A selection: hits, their analogues and other compounds. The true share with any hit is near 19%.
# Shiga inhibitor: blocks Shiga toxin action in Vero cells. inhibition, % at 38.7 µM. 290,000 tested, 9.2% active. AID 2315. Vero cells, Shiga toxin protein synthesis inhibition reporter; in the data active = inhibition mostly above about 28%, no sharp cut-off; inactive = mostly below about 43%; also: 0% is about no effect
# Pf growth 96h: P. falciparum growth inhibition at 96 hours. P. falciparum luciferase reporter growth, 96 h. Potency, µM (titrated, usually from 28.7 µM), without a hit: at the highest dose activity change, negative = inhibition, actives largely listed as inhibitors. 320,000 tested, 6.9% active. AID 504834; also: potency is read from the fitted curve at half-maximal effect; % is scaled to controls: 0 for no effect and ±100 for the full control effect
#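 Infected RBCs, 2% Hct / 0.05% parasitemia final; luciferase-reporter P. falciparum; cpd 96 h, 37 C, 5% CO2; luciferase detection reagent; luminescence.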
# LASV entry inh: blocks Lassa virus binding to or entry into cells | Lassa virus pseudotype entry inhibition, cell reporter | AID 540256 | Potency, µM (top dose mostly 37.9 µM), for the others: at the highest dose activity change, negative = inhibition, most hits filed as inhibitors | 300,000 tested, 1.2% active; calls by dose curve; tested in HEK293 cells; also: potency is read from the fitted curve at half-maximal effect; % is scaled to controls: 0 for no effect and ±100 for the full control effect; nearly all actives have a fitted effect of over 50% in size
# MARV entry inh: inhibitors of Marburg virus binding or cell entry; Marburg virus pseudotyped entry inhibition, cell reporter; Potency, µM (highest dose often 37.8 µM), for the others: at the highest dose activity change, negative = inhibition, usual class: inhibitors; 300,000 tested, 1.8% active; calls by dose curve; tested in HEK293 cells; also: potency is read from the fitted curve at half-maximal effect; % is scaled to controls: 0 for no effect and ±100 for the full control effect
# Pf growth 48h: P. falciparum growth inhibition at 48 hours (one generation); 310,000 tested, 5.9% active; Potency, µM (highest dose often 28.7 µM), for the others: top-dose activity change, negative = inhibition, actives largely listed as inhibitors; P. falciparum luciferase growth in erythrocytes, 48 h; also: potency is read from the fitted curve at half-maximal effect; % is scaled to controls: 0 for no effect and ±100 for the full control effect
#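 Luminescence readout; reporter = integrated firefly luciferase in P. falciparum. RBC culture at 2% hematocrit, 0.1% parasitemia final, 37 C/5% CO2; decreased signal taken as growth inhibition.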
# Cycloheximide cs: counter-screen for Shiga toxin inhibitors: cycloheximide protein synthesis inhibition | cell reporter, cycloheximide protein synthesis inhibition counterscreen | max response, % | 300,000 tested, 12% active | AID 2314; in the data active = max response mostly above about 13%, no sharp cut-off; inactive = mostly below about 14%; also: read at 38.3 µM for the half of the compounds with a filed dose; 0% is about no effect
# An asterisk follows results filed as active; ? = inconclusive; / = not tested or not shown; + = active, no number; [ ] = dose if it differs, or a comment. Unless noted, calls follow the shape of the dose curve; as a rule, active = well fitted inhibition curve with a large enough effect; inconclusive = small, poorly fitted or top-dose-only effect, or another doubt; inactive = no such curve, though single readings can be large or run the other way.
SMILES,Shiga inhibitor,Pf growth 96h,LASV entry inh,MARV entry inh,Pf growth 48h,Cycloheximide cs
CNC(=O)c1cc2cc(OC)ccc2oc1=O,-8,-15%,13%,16%,/,-2
NC1=NCC2c3ccccc3Cc3ccccc3N12 (stereo not drawn),-2,6.7µM*,9%,?,?,-9
Cc1ccc(NC(=S)NC(CO)C(O)c2ccc([N+](=O)[O-])cc2)cc1 (stereo not drawn),-11,11%,14%,1%[46.1 µM],-1%,-2
C[C@H](NC(=O)OC(C)(C)C)C(=O)NCC1CCC(C(=O)O)CC1 (stereo partly drawn),-15,-21%,1%,4%,?,-1
Cc1ccc(CNC(=O)c2ccc(N3CCC4(CC3)CC(c3cccc(Br)c3)=NO4)c(NC(=O)c3cccc(C)c3)c2)cc1,/,-7%,/,/,?,/
Cc1cc2n(n1)CCCN2C(=O)Nc1ccc(C)c(Cl)c1,/,/,-4%[46.1 µM],4%[46.1 µM],/,/
O=C(CSCc1cccc(CSCC(=O)Nc2ccccc2)n1)Nc1ccccc1,-5,?,?,?,/,-2
Cc1ccc(C)c(NC(=S)/C(=C(\[O-])c2ccc(Cl)s2)[n+]2ccccc2)c1,35,5.9µM*,/,/,?,11
FC(F)(F)c1ccc(NC2=NCCCS2)cc1,43*,29%,/,/,75%,30*
c1ccc(OCCSc2nnnn2-c2ccccc2)cc1,55*,192%,?,?,/,60*
O=C(NCc1ccco1)c1nc2c(nnn2Cc2cccc(Cl)c2)c(=O)[nH]1,-6,33%,14%,2%,-9%,-2
COc1ccc(CCNC(=S)Nc2ccccc2C)cc1,-20,?,12%,10%[46.1 µM],?,-3
O=C(c1cccs1)N(Cc1ccco1)C1CCS(=O)(=O)C1 (stereo not drawn),26,5.2µM*,-1%,25%,28%,-2
CN(C)/C=C/c1onc(-c2ccccc2Cl)c1C#N,69*,32%,-2%,?,78%,42*
Cc1ccc2c(c1)cc1c(=O)n(CC(=O)N(C)c3ccccc3)nc(C)n12,-3,?,4%[46.1 µM],-1%[46.1 µM],?,2
Cc1ccc(/C=C/C(=O)Nc2cccc(S(=O)(=O)N3CCOCC3)c2)o1,7,?,4%,-2%,4%,6
Cn1c(-c2ccccc2)c(/C=N/NC(=O)c2cccnc2)c2ccccc21,68*,?,?,?,-22%,21*
COCCNC(=O)c1nc2c(nnn2Cc2cc(C)ccc2C)c(=O)[nH]1,2,9.3µM*,-9%,?,-5%,-4
CC(C)(C)c1csc(NNC(=O)c2ccc(Cl)cc2)n1,64*,?,?,?,?,29*
Brc1ccc(NC2=Nc3ccccc3CC2)cc1,+,-41%,-26%,-24%,10%,56*
CCC(=O)N1CCc2cc(Br)cc(S(=O)(=O)CCC(=O)Nc3cccc(Cl)c3)c21,/,/,17%[46.1 µM],-2%[46.1 µM],/,/
CCOc1cc(C(=S)N2CCCC2)ccc1OC,-6,12%,-1%,-2%,/,-2
O=C(/C=C/c1c[nH]c2ccccc12)c1cccc2ccccc12,37*,9.3µM*,?,?,4%,28*
O=C1NC(=Nc2ccccc2)S/C1=C/c1cccnc1,23,29%,7%,-3%[46.1 µM],8%,15
CCCCn1c(O)c(/C=N/N2CCCCC2c2cccnc2)c(=O)[nH]c1=S (stereo not drawn),11,?,10%[46.1 µM],?,20%,6
SMILES,Shiga inhibitor,Pf growth 96h,LASV entry inh,MARV entry inh,Pf growth 48h,Cycloheximide cs
CCOC(=O)/C(C)=N/Nc1nc(-c2ccc(NC(C)=O)cc2)cs1,17,10µM*,-8%[46.1 µM],-8%[46.1 µM],?,18*
Cn1ncc(Cl)c1C(=O)N1CCN(c2ccc(Cl)c(Cl)c2)CC1,1,21%,7%,?,21%,10
Cc1ccc(-c2nc(CN3CCN(C(=O)C4CCCO4)CC3)cs2)cc1 (stereo not drawn),2,7%,?,18µM*,-18%,14*
COc1ccc(-c2nnnn2C(C)C)cc1,-2,14%,5%,14%,38%,-2
CCc1ccccc1NC(=O)CCCSc1nc2ccccc2s1,13,-3%,2%,-4%,-5%,12*
COCC1CCCCN1C(=O)c1ccc2oc(CCCc3ccccc3)nc2c1 (stereo not drawn),61*,-8%,?,?,?,37*
N#C/C(=C/c1cccc(O)c1)C(=O)NCc1ccc(Cl)cc1,12,-22%,-26%,-19%[46.1 µM],?,-3
COc1ccc(/C(N)=N/OC(=O)CSc2ccc(C)cc2)cc1OC,-16,?,-11%,6%,/,1
CCN(C(=O)c1ccco1)c1nnc(-c2cccnc2)s1,75*,?,?,?,61%,34*
O=C(Nc1cccnc1)c1ccc2c(c1)C(=O)N(CC1CCCO1)C2=O (stereo not drawn),-1,-5%,/,/,10%,1
CCN(CC)C(=O)CSc1ccc(C(F)(F)F)cc1[N+](=O)[O-],1,-3%,-3%,0%,5%,-3
CCOC(=O)c1c(C)[nH]c(C(=O)CSc2nnc(C3CC3)n2N)c1C,30,/,-11%,-26%,0.33µM*,17*
COc1ccc(N2C(=O)CC3(CCCC3)CC2=O)cc1,-1,6.6µM*,1%,6%,21%,9
FC(F)(F)c1ccc(Cl)c(NC(=S)N/N=C/c2ccccc2Cl)c1,-5,1.5µM*,/,/,?,-5
CC1CCc2sc(C(=O)NC(C)C3CCCO3)cc2C1 (stereo not drawn),88*,6%,-9%[46.1 µM],10%[46.1 µM],123%,40*
Cc1nonc1CN(C)C(=O)CC1C(=O)NCCN1Cc1c(F)cccc1Cl (stereo not drawn),4,0%,-11%,-1%[46.1 µM],17%,-3
CN(c1ccccc1)S(=O)(=O)c1cccc(NC(=O)c2cncc(Br)c2)c1,-5,8.3µM*,/,/,10µM*,-4
Cc1ccc(CNC(=O)CC2(CC3=NS(=O)(=O)c4ccccc4N3)CCCC2)cc1,18,12µM*,/,/,?,8.5*
CCCCCCCn1c2c(c(=N)c3ccccc31)CCC2,1,21%,/,/,0.93µM*,-1
CC1(C)Cc2c(ccc3ccccc23)/C(=C/C(=O)N2CCCCC2)N1,-13,?,-9%,11µM*,10µM*,-5
CCc1ccc(NC2=NCCCS2)cc1,35*,11%,?,-2%[46.1 µM],35%,15*
CC(C)NC(=O)Cn1c(=O)cnc2ccccc21,-6,33%,-3%,18%,6%,-2
CC(=O)OCc1cnc(C)c2oc(=O)c(C(=O)Nc3ccc(C)cc3Cl)cc12,/,/,9%[46.1 µM],/,/,/

# Assay outcomes as filed in PubChem.
